CBFb-RUNX1 inh = CBF-beta/RUNX1 interaction disruption | AlphaScreen CBFb-His/RUNX1-biotin binding, biochemical | AID 1477 | 230,000 tested, under 10 active | Potency, µM (titrated, usually from 59.8 µM), actives largely listed as inhibitors | Q01196+Q13951
Target sequence (Q01196 whole entry, looked up): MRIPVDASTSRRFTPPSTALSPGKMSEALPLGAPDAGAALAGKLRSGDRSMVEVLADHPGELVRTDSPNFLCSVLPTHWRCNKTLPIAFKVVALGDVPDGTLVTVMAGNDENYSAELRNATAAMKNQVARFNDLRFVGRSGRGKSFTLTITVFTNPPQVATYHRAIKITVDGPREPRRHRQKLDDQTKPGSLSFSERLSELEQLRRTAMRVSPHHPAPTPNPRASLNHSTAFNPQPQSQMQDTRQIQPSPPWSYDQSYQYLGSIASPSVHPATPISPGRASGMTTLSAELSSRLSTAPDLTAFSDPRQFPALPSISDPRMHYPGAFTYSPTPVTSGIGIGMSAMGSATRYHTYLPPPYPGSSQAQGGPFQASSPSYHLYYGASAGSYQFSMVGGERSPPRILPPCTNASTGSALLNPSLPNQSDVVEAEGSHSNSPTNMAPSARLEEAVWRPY
Target sequence (Q13951 whole entry, looked up): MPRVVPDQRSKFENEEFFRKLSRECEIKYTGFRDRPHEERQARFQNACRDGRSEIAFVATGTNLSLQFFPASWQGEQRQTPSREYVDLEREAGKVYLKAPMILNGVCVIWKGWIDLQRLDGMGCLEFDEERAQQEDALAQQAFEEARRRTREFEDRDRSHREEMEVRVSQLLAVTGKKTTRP
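Proteins preincubated together for 20 min at RT before compound addition; 15 min later, nickel and streptavidin beads were added and left 90 min prior to AlphaScreen measurement.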
HTT cytoprotect = cytoprotection in Huntington HTT-Q103 PC12 cell model; Potency, µM (highest dose often 56.4 µM), most hits filed as activators; AID 1471; hit rate 0.14% among 230,000; PC12 HTT-Q103 induced, cytoprotection, ATP luminescence, 40 h; note: nearly all actives have a fitted effect of over 45% in size
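Compounds added alongside 100 nM tebufenozide, which induces toxic Q103 huntingtin exon 1-GFP in stable PC12 cells; surviving cells quantified by luminescent ATP measurement. Medium: phenol red-free DMEM, 5% equine and 5% calf serum.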
PNC assembly inh = inhibitors of perinucleolar compartment assembly; AID 2417; activity change (PNC), negative = inhibition, % at 10 µM; PC3M PTB-GFP, PNC prevalence imaging, 16 h; active compounds read low; hit rate 3.1% among 140,000;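 active = readout at or below -70, meaning at least 70% loss of cells showing the perinucleolar compartment, a nuclear body marking cancer cells; inconclusive = readout between -30 and a set limit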
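PC3M cells stably expressing PTB-GFP, 750–1000 cells/well, treated 16 h at 37 °C with compound (23 nl of library stock), in duplicate. After paraformaldehyde fixation and Hoechst stain, imaged at 20x; PNC prevalence scored by image analysis.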
ALDH1A1 block = ALDH1A1 (human) enzyme inhibition; hit rate 7.3% among 220,000; Potency, µM (doses to about 75.3 µM), hits mostly inhibitors; Purified ALDH1A1, NADH fluorescence, propionaldehyde substrate; active = well fitted inhibition curve with a large enough effect, not every such curve was filed as active; inconclusive = small, poorly fitted or top-dose-only effect, or another doubt; inactive = no such curve, though single readings can be large or run the other way
HPGD block = blocks human HPGD enzyme activity | Potency, µM, hits mostly inhibitors | hit rate 4.3% among 150,000 | purified HPGD, NADH fluorescence kinetic, PGE2 substrate | P15428; active = well fitted inhibition curve with a large enough effect, not every such curve was filed as active; inconclusive = small, poorly fitted or top-dose-only effect, or another doubt; inactive = no such curve, though single readings can be large or run the other way
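20 nM HPGD preincubated 15 min at room temperature with compound in 50 mM Tris-HCl pH 8, 0.01% Tween 20. Started with 1 mM NAD+ and 30 uM prostaglandin E2; NADH fluorescence (360/450 nm) read 5 times over 30-s intervals, last minus first.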
HttQ103 aggreg = reduces HttQ103-GFP aggregates in PC12 cells; PC12 HttQ103-GFP aggregates, Acumen cytometry, 40 h; AID 1688; Potency, µM (top dose mostly 46.1 µM), actives largely listed as inhibitors; hit rate 1.1% among 220,000; note: nearly all actives have a fitted effect of over 60% in size
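Compounds (qHTS titration) were added to PC12 cells expressing an ecdysone-driven HTT exon 1 Q103–GFP fusion after induction with 100 nM tebufenozide. Aggregate formation was measured as GFP objects in cell lysates.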
Of the large screens only hits and unclear results are named; the others gave an inactive call. An excerpt weighted towards active compounds, which were near 11% of everything screened. Unless noted, calls come from the whole dose curve; as a rule, active = well fitted curve in the direction sought with a large enough effect; inconclusive = small, poorly fitted or top-dose-only effect, or another doubt; inactive = no such curve, though single readings can be large; an effect the other way counts as inactive or inconclusive.

CCOC(=O)N1CCC(N2C(=O)c3ccccc3C2Nc2ccc(C)cc2)CC1 (configuration not stated)	ALDH1A1 block 32µM
Cc1nnc(SCC(=O)N2CC(=O)Nc3ccccc32)n1-c1ccccc1	none
CCC1=C2CC[C@H]3C(=O)NC(=O)[C@H]3[C@H]2[C@@]2(C)C(=NCCc3c[nH]c4ccccc34)OC(=O)N2C1=O	none (no result: PNC assembly inh, HttQ103 aggreg)
CCc1nnc(NC(=O)CSc2nccn2-c2cccc(C)c2C)s1	ALDH1A1 block 16µM, HttQ103 aggreg inconclusive
O=C(c1ccc(Cl)cc1Cl)N1CCC(c2nc3c(nnn3Cc3ccco3)c(=O)[nH]2)CC1	PNC assembly inh inconclusive, HPGD block 20µM
CCCOc1ccc(NCC(=O)Nc2ccc(C)cc2C)cc1	ALDH1A1 block 2.2µM
Cc1cc(-c2n[nH]c(=S)n2/N=C/c2cccc([N+](=O)[O-])c2)n[nH]1	ALDH1A1 block inconclusive, HPGD block inconclusive (no result: HTT cytoprotect)
CCOC(=O)c1nc(SC)n(C)c1C(=O)OCC	none (no result: PNC assembly inh, HPGD block)
CC1CCCCN1S(=O)(=O)c1ccc(N(C(=O)c2cnccn2)C(C(=O)NC2CCCC2)c2cccs2)cc1 (configuration not stated)	PNC assembly inh inconclusive, ALDH1A1 block 4µM
COC(=O)CN1C(=O)N/C(=C/c2ccc(C)o2)C1=O	HTT cytoprotect inconclusive, ALDH1A1 block 18µM (no result: PNC assembly inh, HPGD block)
CC[n+]1c(/C=C2\Sc3ccccc3N2C)ccc2cccc(C)c21	ALDH1A1 block inconclusive, HttQ103 aggreg 1µM (no result: PNC assembly inh, HPGD block)
Cc1nnc(SCC(=O)N2CC(=O)Nc3ccccc32)s1	HttQ103 aggreg inconclusive (no result: PNC assembly inh, HPGD block)
O=C(CSc1nc2c([nH]c3ccccc32)c(=O)n1-c1cccc(Cl)c1)N1CCOCC1	none
CCN1/C(=C/c2ccc3cc(C)ccc3[n+]2CC)Sc2ccccc21	PNC assembly inh -93, HttQ103 aggreg 0.35µM
CN(C)c1ccc(NC(=O)CSCc2nc3c(nnn3Cc3ccc(F)cc3)c(=O)[nH]2)cc1	ALDH1A1 block 10µM, HPGD block 22µM
COc1cc(CN2CCNC(=O)C2CC(=O)N(Cc2nccn2C)C(C)C)cc(OC)c1 (configuration not stated)	none (no result: PNC assembly inh, ALDH1A1 block, HPGD block)
COC(=O)C1=COC(C)C2CN3CCc4c([nH]c5ccccc45)C3CC12 (configuration not stated)	HttQ103 aggreg 11µM (no result: HPGD block)
Cc1nn(-c2cc(N3CCCCC3)ccc2[N+](=O)[O-])c(=O)c2ccccc12	none
CN(Cc1ccco1)c1ncnc2ccc(-c3cccc(C#N)c3)cc12	ALDH1A1 block inconclusive, HPGD block inconclusive (no result: CBFb-RUNX1 inh, PNC assembly inh, HttQ103 aggreg)
CC1CCN(CC(=O)N2c3ccccc3CC2C)CC1 (configuration not stated)	ALDH1A1 block inconclusive (no result: PNC assembly inh, HPGD block)
OCCC1CN(Cc2ccc3cc(Cl)ccc3n2)CCN1Cc1ccsc1 (configuration not stated)	ALDH1A1 block inconclusive (no result: PNC assembly inh, HPGD block)
CCCCNC(=O)CC1NCCNC1=O (configuration not stated)	none (no result: PNC assembly inh, HPGD block)
COc1ccc(N/N=C(\C#N)C(=N)SCc2ccccc2)cc1	HTT cytoprotect inconclusive, ALDH1A1 block inconclusive, HttQ103 aggreg 7.94µM (no result: PNC assembly inh, HPGD block)
O=S(=O)(c1ccc(Cl)s1)N1CCc2ccccc2C1	none
Cc1cc(C(=O)NC(=S)Nc2ccccc2N2CCOCC2)ccc1[N+](=O)[O-]	CBFb-RUNX1 inh inconclusive, ALDH1A1 block 10µM
Cc1cc(N2CCN(C/C=C/c3ccccc3)CC2)n2ncnc2n1	HTT cytoprotect inconclusive, HPGD block 28µM, HttQ103 aggreg 3.5µM
Cc1ccc2cc(CN(Cc3nnnn3Cc3ccco3)CC3CCCO3)c(=O)[nH]c2c1C (configuration not stated)	CBFb-RUNX1 inh inconclusive, PNC assembly inh inconclusive, ALDH1A1 block 1.8µM
C=CCn1c(SCC(=O)Nc2nnc(CC)s2)nnc1-c1ccncc1	none (no result: PNC assembly inh, HPGD block)
CN1CCN(CCCBr)CC1	none (no result: CBFb-RUNX1 inh, PNC assembly inh, HttQ103 aggreg)
CCOC(=O)c1c(C)[nH]c(=S)c(C#N)c1-c1ccc(OC)cc1	ALDH1A1 block inconclusive, HPGD block inconclusive
C=C(C)Cn1c(SCC(=O)N/N=C/c2c(O)ccc3ccccc23)nc2ccccc2c1=O	PNC assembly inh -121, HttQ103 aggreg inconclusive
COc1cccc([C@@H]2Oc3ccc(Br)cc3C(=O)[C@H]2OC(=O)NCCOc2ccccc2)c1	none (no result: PNC assembly inh, HttQ103 aggreg)
c1ccc(CN2CCC(Nc3nc(-c4cccs4)nc4ccccc34)CC2)cc1	HttQ103 aggreg inconclusive (no result: PNC assembly inh, HPGD block)
CC1(C)N=C(SCC(=O)Nc2ccc(Cl)cc2Cl)C(c2ccccc2)=N1	ALDH1A1 block inconclusive
CC=CC1=C(C(=O)O)N2C(=O)[C@H](NC(=O)[C@H](N)c3ccc(O)cc3)[C@@H]2SC1	ALDH1A1 block inconclusive (no result: PNC assembly inh)
O=C(NCC1CCCO1)C(c1ccccn1)N(Cc1ccccc1Cl)C(=O)CN1C(=O)c2ccccc2S1(=O)=O (configuration not stated)	ALDH1A1 block inconclusive (no result: PNC assembly inh, HPGD block)
COc1ccc(CCNC(=O)c2cc(=O)[nH]c3ccc(Br)cc23)cc1OC	PNC assembly inh -112.6
CSc1sc(C(=O)NN)c2c1C1(CCC2)SCCS1	ALDH1A1 block 0.45µM (no result: PNC assembly inh, HPGD block)
NC(N)=NC(N)=Nc1ccc(S(N)(=O)=O)cc1	none (no result: CBFb-RUNX1 inh, PNC assembly inh, HttQ103 aggreg)
O=C(N/N=C/c1cccc([N+](=O)[O-])c1)C1CC(=O)N(c2ccc(Cl)cc2)C1 (configuration not stated)	none
CO[C@H]1COC(=O)C/C=C\[C@@H](C)COC(=O)[C@@H](OCc2ccccc2)/C=C\[C@@H]1C	none (no result: PNC assembly inh, HPGD block, HttQ103 aggreg)
COc1ccc(C2SCCN2C(=S)Nc2cccc(C(F)(F)F)c2)cc1 (configuration not stated)	PNC assembly inh -82
O=[N+]([O-])c1ccccc1N=Nc1c(O)[nH]c2ccc(S(=O)(=O)O)cc12	HPGD block 4µM (no result: CBFb-RUNX1 inh, PNC assembly inh, HttQ103 aggreg)
COC(=O)[C@H](CC(C)C)NC(=O)Nc1ccc(S(N)(=O)=O)cc1	none (no result: PNC assembly inh, ALDH1A1 block, HPGD block)
O=C(c1ccc(Cl)cc1)N1CCC(O)(CSc2ccc(Cl)cc2)CC1	ALDH1A1 block 16µM
O=c1cc(-c2ccccc2Cl)oc2cc(O)cc(O)c12	ALDH1A1 block inconclusive, HPGD block 18µM (no result: HTT cytoprotect)
O=C(/C=C/c1ccccc1)NC(=S)Nc1ccc(N2CCOCC2)c(Cl)c1	none (no result: HPGD block)
Cc1sc2nc(SC3CCOC3=O)n(Cc3ccccc3)c(=O)c2c1C (configuration not stated)	ALDH1A1 block 16µM (no result: PNC assembly inh, HPGD block)
CO/N=C/c1ccc(N2CCN(C(=O)c3ccc(F)cc3)CC2)c([N+](=O)[O-])c1	HttQ103 aggreg 13µM
O=C(c1csnn1)N1CCC2(CC1)CCN(c1ccncc1)CC2	none (no result: CBFb-RUNX1 inh, PNC assembly inh, HttQ103 aggreg)
COCCn1c(SCc2cc(C(C)=O)ccc2OC)nc2cc(Cl)ccc2c1=O	ALDH1A1 block 18µM
CCOC(=O)c1cc(C)n(-c2ccccc2)c1C	none (no result: PNC assembly inh, HPGD block)

Assay outcomes (PubChem)
